PubChem BioAssay (Tox21)
Several values for one entry are separate records, joined by “and”; a condition that tells them apart may be missing. Identical values can stand only once. Inconclusive results are not listed. A call without a number means that no potency is given here. Where a structure was tested more than once in an assay, its records may differ in their call. Activity calls are given as the source filed them. Unless noted, calls come from the whole dose curve.

Legend:
[1] = Nuclear factor erythroid 2-related factor 2/antioxidant responsive element (Nrf2/ARE) small molecule agonists: qHTS cell viability counter screen in human keratinocytes (AID 1919968; active = well fitted curve in the direction sought with a large enough effect in the repeat runs; an effect the other way counts as inactive or inconclusive; note: nearly all actives have a fitted effect of over 55% in size; note: potency is the fitted concentration of half-maximal effect)
Outline: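 In human HaCaT keratinocytes stably expressing an ARE-driven luciferase, compound exposure lasted 23 h at 37 C under 5% CO2. Viable cells are quantified with a protease-based fluorogenic reagent (CellTiter-Fluor) read 1 h after addition.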

[2] = Nuclear factor erythroid 2-related factor 2/antioxidant responsive element (Nrf2/ARE) small molecule agonists: luciferase reporter gene qHTS assay in human keratinocytes (AID 1919969); note: nearly all actives have a fitted effect of over 35% in size; note: potency is the fitted concentration of half-maximal effect
[3] = biological target: Gonadotropin-releasing hormone receptor (Homo sapiens) (UniProt P30968); experiment: Human gonadotropin-releasing hormone receptor (GnRHR) small molecule agonists, calcium flux assay in GnRHR-HEK293 cells (AID 1920063); note: nearly all actives have a fitted effect of over 35% in size; note: potency is the fitted concentration of half-maximal effect
Outline: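 Intracellular calcium rise is the read-out: engineered human GnRHR HEK293 cells, dye-loaded, are exposed to DMSO-dissolved compounds and fluorescence at Ex/Em 480/540 is tracked for 3 min.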

[4] = biological target: KiSS-1 receptor (Homo sapiens) (UniProt Q969F8); experiment: Human kisspeptin (KISS1R) small molecule agonists, calcium flux assay in KISS1R-HEK293 cells (AID 1920064; active = well fitted curve in the direction sought with a large enough effect in the repeat runs; an effect the other way counts as inactive or inconclusive)
Outline: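 Concentration-response testing used 15 concentrations in triplicate on human KISS1R-expressing HEK293 cells. Calcium-dependent fluorescence (Ex/Em 480/540) was followed kinetically for 3 min after compound transfer.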

[5] = G protein-coupled receptor (GPCR) small molecule agonists, calcium flux assay: HEK293 wild type cell line counter screen (AID 1920065)
Outline: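 Fluorescence intensity signals activation. After overnight (18 h) culture and a 1 h calcium dye load at 37 C, compounds are added by pin tool and the plate read at 480/540 nm for 3 min in 1 s steps.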

[6] = p53 small molecule agonists, cell-based qHTS assay with human liver microsomes (AID 1963577)
Outline: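 p53RE-bla cells, 4,000/well, compound added after 5 h, with human liver microsomes 0.5 mg/mL and NADPH 0.5 mg/mL final; 16 h at 37 C, then LiveBLAzer 2 h RT, fluorescence.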

[7] = p53 small molecule agonists, cell-based qHTS assay with rat liver microsomes (AID 1963578)
Outline: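 p53RE-bla cells, 4,000/well, pre-incubated 5 h, then given compounds plus rat liver microsomes (0.5 mg/mL final) and NADPH (0.5 mg/mL final). Incubation 16 h at 37 C; beta-lactamase reporter read by LiveBLAzer fluorescence after 2 h at room temperature.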

[8] = p53 small molecule agonists, cell-based qHTS assay with human liver microsomes: qHTS cell viability counter screen (AID 1963579); note: nearly all actives have a fitted effect of over 45% in size; note: potency is the fitted concentration of half-maximal effect
Outline: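 p53RE-bla cells, 4,000/well, dosed 5 hours after plating, with human liver microsomes (0.5 mg/mL final) plus NADPH (0.5 mg/mL final), 16 hours at 37 C. Viability read as CellTiter-Glo luminescence after 30 min at room temperature.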

[9] = p53 small molecule agonists, cell-based qHTS assay with rat liver microsomes: qHTS cell viability counter screen (AID 1963580); note: nearly all actives have a fitted effect of over 45% in size; note: potency is the fitted concentration of half-maximal effect
Outline: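 After the beta-lactamase ratio was read, CellTiter-Glo was added to the same wells and luminescence measured at 30 min; cells had been treated 16 h at 37 C with compounds, rat liver microsomes and NADPH (0.5 mg/mL final each).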

[10] = p53 small molecule agonists, cell-based qHTS assay: qHTS cell viability counter screen (AID 1963581); note: nearly all actives have a fitted effect of over 45% in size; note: potency is the fitted concentration of half-maximal effect
Outline: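 Luminescence from CellTiter-Glo, reflecting ATP content, serves as the cytotoxicity measure; it is taken after the 2 h reporter substrate step in HCT-116 p53RE-bla cells dosed for 16 h at 37 C.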

[11] = p53 small molecule agonists, cell-based qHTS assay (AID 1963582; active = well fitted activation curve with a large enough effect in the signal ratio in the repeat runs, not every such curve was filed as active; the % refers to the signal ratio; note: potency is the fitted concentration of half-maximal effect)
Outline: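 After plating, p53RE-bla cells sat 5 h in the incubator; compounds or DMSO vehicle were pinned in; a 16 h incubation at 37 C followed; FRET substrate was added and, 2 h later at RT, fluorescence was measured.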

[12] = biological target: Beta-2 adrenergic receptor (Homo sapiens) (UniProt P07550); experiment: Adrenergic beta2 receptor (ADRB2) small molecule antagonists, cell-based qHTS assay (AID 1963592); note: series mostly up to about 92 µM; nearly all actives have a fitted effect of over 50% in size
Outline: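 Assay format: CHO-ADRB2 cells, 18-20hr seeding at 37C/5% CO2, then compound plus 1nM isoproterenol agonist mix for 0.5hr RT. Homogeneous time-resolved fluorescence cAMP detection after 1hr, expressed as 665/615 nm ratio.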

[13] = biological target: Beta-2 adrenergic receptor (Homo sapiens) (UniProt P07550); experiment: Adrenergic beta2 receptor (ADRB2) small molecule agonists, cell-based qHTS assay (AID 1963593);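 note: CHO cells stably overexpressing human ADRB2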
Outline: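 CHO cells stably over-expressing ADRB2 were plated overnight at 37C, then dosed with compounds plus a stimulation mix containing 100uM IBMX and 25uM Ro-20-1724 for 0.5hr at room temperature. cAMP was measured by HTRF competition, 1hr.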

[14] = biological target: D(2) dopamine receptor (Homo sapiens) (UniProt P14416); experiment: Dopamine D2 receptor (DRD2) small molecule agonists, cell-based qHTS assay (AID 1963594); note: nearly all actives have a fitted effect of over 35% in size
Outline: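 HEK293 cells stably expressing human DRD2, pre-treated with PDE inhibitor Ro20-1724 (0.1 mM final) and compound 10 min at room temperature, then stimulated with NKH477 (200nM […]) for 30 min. cAMP read by HTRF (665/620 nm).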

[15] = biological target: D(2) dopamine receptor (Homo sapiens) (UniProt P14416); experiment: Dopamine D2 receptor (DRD2) small molecule antagonists, cell-based qHTS assay (AID 1963595; active = well fitted inhibition curve with a large enough effect in the signal ratio in the repeat runs, with a control signal flat; the % refers to the signal ratio; note: potency is the fitted concentration of half-maximal effect)
Outline: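 Cells were plated and grown for 24 h at 37 °C. Ro20-1724 (0.1 mM final) went in first, then compound for 10 min. NKH477 (200 nM) with quinpirole (12 nM) followed for 30 min at RT, then HTRF detection reagents for 1 h.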

[16] = cAMP Responsive Elements (CRE) small molecule antagonists, cell-based qHTS assay (AID 1963591; active = well fitted inhibition curve with a large enough effect in the signal ratio in the repeat runs, not every such curve was filed as active; the % refers to the signal ratio)
Outline: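 Stimulation used NKH477 at a final 0.25 uM for 3 h in compound-treated CRE-bla HEK293T cells, seeded 18 h beforehand. Reporter activity was measured with LiveBLAzer B/G FRET substrate after 2 h at room temperature.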

[17] = cAMP Responsive Elements (CRE) small molecule agonists, cell-based qHTS assay (AID 1963590)
Outline: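 Compound exposure lasted 3 h at 37 C/5% CO2 in CRE-bla HEK 293T cells grown in assay medium with 10% dialyzed FBS and 25 mM HEPES. Reporter signal came from LiveBLAzer B/G FRET substrate, 2 h, room temperature.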

[18] = biological target: 5-hydroxytryptamine receptor 2A (Homo sapiens) (UniProt P28223); experiment: 5-hydroxytryptamine receptor 2A (HTR2A) small molecule antagonists, cell-based qHTS assay (AID 1963586); note: nearly all actives have a fitted effect of over 45% in size; note: potency is the fitted concentration of half-maximal effect
Outline: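 CHO cells stably expressing human HTR2A were plated for 18 h at 37 C, then loaded with calcium dye for 1 h. Compounds were preincubated 5 min at room temperature before DOI (4 nM solution) was added. Kinetic fluorescence was read for 3 min.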

[19] = biological target: 5-hydroxytryptamine receptor 2A (Homo sapiens) (UniProt P28223); experiment: 5-hydroxytryptamine receptor 2A (HTR2A) small molecule agonists, cell-based qHTS assay (AID 1963587); note: nearly all actives have a fitted effect of over 30% in size; note: potency is the fitted concentration of half-maximal effect
Outline: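 CHO cells stably expressing human HTR2A, plated 18 h, loaded with calcium dye 1 h at 37 C. Agonist mode: compounds added and intracellular calcium fluorescence recorded kinetically for 2 min at 1 sec intervals.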

[20] = biological target: Muscarinic acetylcholine receptor M1 (Homo sapiens) (UniProt P11229); experiment: Cholinergic receptor muscarinic 1 (CHRM1) small molecule agonists, cell-based qHTS assay (AID 1963589); note: nearly all actives have a fitted effect of over 35% in size
Outline: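 Fluorescent calcium dye reports M1 activation in stably transfected CHO cells. Compounds, 15 concentrations, added after 1 h dye loading at 37 C; kinetic reading at 1 sec intervals.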

Chain of KiSS-1 receptor (Homo sapiens) (Q969F8 whole entry, looked up): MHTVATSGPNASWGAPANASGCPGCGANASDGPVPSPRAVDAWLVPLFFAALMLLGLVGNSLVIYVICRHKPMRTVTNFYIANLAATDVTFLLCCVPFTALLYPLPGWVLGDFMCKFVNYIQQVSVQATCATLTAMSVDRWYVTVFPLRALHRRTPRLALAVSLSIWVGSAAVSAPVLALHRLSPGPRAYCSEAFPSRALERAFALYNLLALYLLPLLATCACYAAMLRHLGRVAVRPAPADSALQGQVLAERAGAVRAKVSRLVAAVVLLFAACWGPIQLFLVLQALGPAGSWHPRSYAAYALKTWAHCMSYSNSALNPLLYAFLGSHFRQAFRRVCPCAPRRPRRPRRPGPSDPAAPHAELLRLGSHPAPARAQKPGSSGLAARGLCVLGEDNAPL
Chain of 5-hydroxytryptamine receptor 2A (Homo sapiens) (P28223 whole entry, looked up): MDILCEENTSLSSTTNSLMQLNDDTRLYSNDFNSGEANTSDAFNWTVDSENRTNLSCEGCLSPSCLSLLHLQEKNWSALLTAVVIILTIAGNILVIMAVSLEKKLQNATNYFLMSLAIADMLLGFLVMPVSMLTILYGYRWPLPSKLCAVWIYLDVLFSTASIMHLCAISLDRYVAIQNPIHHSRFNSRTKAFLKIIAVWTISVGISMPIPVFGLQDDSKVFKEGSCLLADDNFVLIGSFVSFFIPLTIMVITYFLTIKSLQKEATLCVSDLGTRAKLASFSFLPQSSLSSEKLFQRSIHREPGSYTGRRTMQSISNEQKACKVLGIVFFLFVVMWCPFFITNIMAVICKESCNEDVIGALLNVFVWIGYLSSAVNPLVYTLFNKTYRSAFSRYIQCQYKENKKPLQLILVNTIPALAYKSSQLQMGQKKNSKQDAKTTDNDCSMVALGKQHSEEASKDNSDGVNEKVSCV
Chain of Muscarinic acetylcholine receptor M1 (Homo sapiens) (P11229 whole entry, looked up): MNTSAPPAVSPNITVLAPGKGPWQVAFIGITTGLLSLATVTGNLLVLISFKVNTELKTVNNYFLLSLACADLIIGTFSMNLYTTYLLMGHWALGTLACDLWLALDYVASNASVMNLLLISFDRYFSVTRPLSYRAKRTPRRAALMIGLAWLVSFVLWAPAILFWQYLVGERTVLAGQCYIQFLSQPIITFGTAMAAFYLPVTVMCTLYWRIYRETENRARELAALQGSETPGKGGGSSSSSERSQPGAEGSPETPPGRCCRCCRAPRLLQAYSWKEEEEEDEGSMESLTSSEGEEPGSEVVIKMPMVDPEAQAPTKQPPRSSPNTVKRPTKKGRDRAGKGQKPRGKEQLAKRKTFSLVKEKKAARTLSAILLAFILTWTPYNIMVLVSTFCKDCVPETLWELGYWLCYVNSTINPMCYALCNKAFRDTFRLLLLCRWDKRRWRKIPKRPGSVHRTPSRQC
Chain of D(2) dopamine receptor (Homo sapiens) (P14416 whole entry, looked up): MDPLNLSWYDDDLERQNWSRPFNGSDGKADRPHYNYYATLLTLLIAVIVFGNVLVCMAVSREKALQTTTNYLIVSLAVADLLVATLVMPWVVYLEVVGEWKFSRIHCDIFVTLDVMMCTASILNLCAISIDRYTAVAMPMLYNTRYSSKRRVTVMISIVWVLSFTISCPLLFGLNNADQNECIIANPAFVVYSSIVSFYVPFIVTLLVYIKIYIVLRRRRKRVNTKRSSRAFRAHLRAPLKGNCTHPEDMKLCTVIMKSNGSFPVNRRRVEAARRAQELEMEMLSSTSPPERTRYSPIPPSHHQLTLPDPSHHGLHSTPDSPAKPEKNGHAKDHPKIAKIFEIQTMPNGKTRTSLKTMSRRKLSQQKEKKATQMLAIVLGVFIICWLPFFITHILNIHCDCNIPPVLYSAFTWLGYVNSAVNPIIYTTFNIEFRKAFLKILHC
Chain of Beta-2 adrenergic receptor (Homo sapiens) (P07550 whole entry, looked up): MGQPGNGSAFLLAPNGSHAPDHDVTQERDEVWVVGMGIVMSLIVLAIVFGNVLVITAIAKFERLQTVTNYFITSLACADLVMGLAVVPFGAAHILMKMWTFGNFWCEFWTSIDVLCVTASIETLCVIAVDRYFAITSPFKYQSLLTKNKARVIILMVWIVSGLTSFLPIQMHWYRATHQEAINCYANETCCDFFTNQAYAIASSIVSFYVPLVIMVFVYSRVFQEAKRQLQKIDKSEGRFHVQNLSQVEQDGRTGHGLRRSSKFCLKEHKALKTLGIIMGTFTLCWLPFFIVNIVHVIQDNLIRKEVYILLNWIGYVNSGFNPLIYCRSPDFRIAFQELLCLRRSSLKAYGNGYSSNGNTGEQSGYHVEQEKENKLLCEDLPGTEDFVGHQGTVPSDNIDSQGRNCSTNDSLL
Chain of Gonadotropin-releasing hormone receptor (Homo sapiens) (P30968 whole entry, looked up): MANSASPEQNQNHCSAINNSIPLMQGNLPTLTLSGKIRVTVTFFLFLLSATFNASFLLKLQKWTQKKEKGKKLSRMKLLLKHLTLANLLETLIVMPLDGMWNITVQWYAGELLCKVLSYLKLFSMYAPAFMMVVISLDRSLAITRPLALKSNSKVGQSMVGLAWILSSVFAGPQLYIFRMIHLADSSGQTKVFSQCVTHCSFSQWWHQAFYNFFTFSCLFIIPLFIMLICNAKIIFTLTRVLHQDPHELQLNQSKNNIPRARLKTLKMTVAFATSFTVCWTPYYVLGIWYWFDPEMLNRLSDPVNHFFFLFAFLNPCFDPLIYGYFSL

Structure (SMILES) | Potency [1] | Potency [2] | Potency [3] | Potency [4] | Potency [5] | Potency [6] | Potency [7] | Potency [8] | Potency [9] | Potency [10] | Potency [11] | Potency [12] | Potency [13] | Potency [14] | Potency [15] | Potency [16] | Potency [17] | Potency [18] | Potency [19] | Potency [20]
C#C[C@]1(O)CC[C@H]2[C@@H]3CCc4cc(O)ccc4[C@H]3CC[C@@]21C | inactive | inactive | inactive | inactive | inactive | inactive | inactive | inactive | inactive | inactive | 16.1 µM (active) | inactive | inactive | inactive | inactive |  |  |  |  | 
CNC[C@H](O)c1ccc(O)c(O)c1 | inactive | inactive | 110 nM (active) and 233 nM (active) | inactive | inactive | inactive | inactive | inactive | inactive | inactive | inactive |  |  | inactive | 13 µM (active) | inactive |  |  |  | 
Cc1cn([C@H]2C[C@H](N=[N+]=[N-])[C@@H](CO)O2)c(=O)[nH]c1=O | inactive | inactive | inactive | inactive | inactive | inactive | inactive | inactive | inactive | inactive | inactive | inactive | inactive | inactive | inactive |  | inactive |  |  | 
CC(=O)OC(C)(C)C1CC=C(C)CC1 (configuration not stated) | inactive | inactive | inactive | inactive | inactive | inactive | inactive | inactive | inactive | inactive |  |  | inactive | inactive | inactive | inactive | inactive | inactive | inactive | inactive
CC1(C)[C@@H]2CC[C@@]1(C)C(=O)C2 | inactive | inactive | inactive | inactive | inactive | inactive | inactive | inactive | inactive | inactive | inactive | inactive | inactive | inactive | inactive |  | inactive |  |  | 
Cc1cc(Cc2ccc(N)c(C)c2)ccc1N | inactive | inactive | inactive | inactive | inactive | inactive | inactive | inactive | inactive | inactive |  | inactive | inactive | inactive | inactive | inactive | inactive | inactive | inactive | inactive
O=C(O)CC(C(=O)O)C(CC(=O)O)C(=O)O (configuration not stated) | inactive | inactive | inactive | inactive | inactive | inactive | inactive | inactive | inactive | inactive |  | inactive |  | inactive | inactive | inactive | inactive | inactive | inactive | inactive
O=C(O)c1ccccc1Nc1cccc(C(F)(F)F)c1 | inactive | 13.7 µM (active) and inactive | inactive | inactive | inactive | inactive | inactive | 40.8 µM (active) and inactive | inactive | inactive |  | inactive | inactive | inactive | inactive | inactive |  | inactive | inactive | inactive
CC(=O)OC/C=C(C)/C=C/C=C(C)/C=C/C1=C(C)CCCC1(C)C | inactive | 66.9 µM (active) and 54.5 µM (active) and 29.8 µM (active) | inactive | inactive | inactive | inactive | inactive | inactive | inactive | inactive |  | inactive | inactive |  | inactive | inactive | inactive | inactive | inactive | inactive
CCCCCCCCCCCCCCCC[N+](C)(C)Cc1ccccc1 | 28.2 µM (active) and 24.8 µM (active) and 26.6 µM (active) | inactive | inactive | inactive | inactive | inactive | inactive | 53 µM (active) and 33 µM (active) and inactive | 41.5 µM (active) and inactive | 37 µM (active) |  | inactive |  | inactive | 55.5 µM (active) |  |  | inactive and 11.6 µM (active) | 49.8 µM (active) | inactive
C[C@H]1C[C@@H]2[C@H]([C@@H](O)C[C@@]3(C)[C@H]2CC[C@]3(O)C(=O)CO)[C@@]2(C)C=CC(=O)C=C12 | inactive | inactive | inactive | inactive | inactive | inactive | inactive | inactive | inactive | inactive | inactive | inactive | inactive | inactive | inactive |  | inactive |  |  | 
CCc1ccc(CCOc2ccc(CC3SC(=O)NC3=O)cc2)nc1 (configuration not stated) | inactive | 27.3 µM (active) and inactive | inactive | inactive | inactive | inactive | inactive | inactive | inactive | inactive | inactive | inactive | inactive | inactive | inactive |  |  |  |  | 
NC(=O)N/N=C/c1ccc([N+](=O)[O-])o1 | inactive | inactive and 30.6 µM (active) | inactive | inactive | inactive | inactive | inactive | inactive | inactive | inactive |  | inactive | inactive |  | inactive | inactive | inactive | inactive | inactive | inactive
NC(N)=NC(=O)c1nc(Cl)c(N)nc1N | inactive | inactive | inactive | inactive | inactive | inactive | inactive | inactive | inactive | inactive | inactive |  | inactive |  | inactive | inactive | inactive |  |  | 
CC(C)(C)NC(=O)[C@H]1CC[C@H]2[C@@H]3CC[C@H]4NC(=O)C=C[C@]4(C)[C@H]3CC[C@]12C | inactive | inactive | inactive | inactive | inactive | inactive | inactive | inactive | inactive | inactive | inactive | inactive | inactive | inactive | inactive |  |  |  |  | 
